A selection: hits, their analogues and other compounds. The true share with any hit is near 17%.
TDP1 cell CPT – qHTS for Inhibitors of human tyrosyl-DNA phosphodiesterase 1 (TDP1): qHTS in cells in presence of CPT. Potency, µM (doses to about 46.2 µM), usual class: inhibitors. chicken DT40 Tdp1-/-;hTDP1 cells + 20 nM CPT, ATP luminescence, 48 h. AID 686979, 2013. hit rate 12% among 420,000; also: nearly all actives have a fitted effect of over 55% in size
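Cell growth measured by CellTiter-Glo luminescence after a minimum 48 h, 37 C compound exposure with 20 nM CPT in Tdp1-knockout DT40 cells stably expressing hTDP1, seeded 400/well; qHTS titration format.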
ATXN viability – Viability Counterscreen for Primary qHTS for Inhibitors of ATXN expression; hit rate 0.49% among 400,000; S2 cells (HEK-293 line with an ATXN2-luciferase reporter) viability, CellTiter-Fluor protease fluorescence, 24 h; Potency, µM (doses to about 56.7 µM), most hits filed as cytotoxic; AID 651635, 2014; also: nearly all actives have a fitted effect of over 40% in size
DT40 TDP1 no CPT – qHTS for Inhibitors of human tyrosyl-DNA phosphodiesterase 1 (TDP1): qHTS in cells in absence of CPT; DT40 Tdp1-/- hTDP1 cells, no CPT, ATP luminescence, 48 h; Potency, µM (top dose mostly 46.2 µM), actives largely listed as inhibitors; hit rate 15% among 420,000; also: nearly all actives have a fitted effect of over 55% in size
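Growth kinetics read by CellTiter-Glo luminescence after ≥48 hr at 37 °C. Cells: DT40 Tdp1-/- stably carrying human TDP1, 400 per well, compound exposure in the absence of CPT (DMSO vehicle).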
HepG2 viability – qHTS for Inhibitors of TGF-b: Cytotox Counterscreen; HepG2 CAGA-GFP viability, ATP luminescence, 18 h; Potency, µM (doses to about 46.1 µM), actives largely listed as cytotoxic; hit rate 0.76% among 410,000
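HepG2 CAGA-GFP cells (1000/well, DMEM with 1% FBS) received compound, then TGF-beta at 500 pg/mL final, and were incubated 18 hours at 37 degrees C. Viability was read by CellTiter-Glo luminescence. Media-only wells were set as complete cell-killing and DMSO as no toxicity.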
TGFb SMAD3 inh – qHTS for Inhibitors of TGF-b; HepG2 CAGA-GFP TGF-b/SMAD3 reporter, GFP fluorescence, 18 h; TGF-beta stimulated, 500 pg/mL final; Potency, µM (series often up to 46.1 µM), most hits filed as inhibitors; hit rate 1.2% among 410,000; AID 588855, 2011; also: nearly all actives have a fitted effect of over 65% in size
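Using HEPG2 CAGA-GFP reporter cells at 1000 cells/well, we pinned test compounds, stimulated with recombinant TGF-beta (500 pg/mL final) and measured total well GFP after 18 h.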
ATXN2 expr inh – Primary qHTS for Inhibitors of ATXN expression; hit rate 0.72% among 360,000; Potency, µM (top dose mostly 57 µM), usual class: inhibitors; HEK-293 ATXN2-luciferase reporter, luminescence, 24 h; also: nearly all actives have a fitted effect of over 55% in size
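ATXN2-luciferase reporter cells (luciferase flanked by upstream and downstream ATXN2 gene portions) were treated 24 h at 37 °C with compounds at up to 57 uM. SteadyGlo luminescence gave expression; GF-AFC fluorescence gave viability.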
Hits are given with their value; n = inactive; u = inconclusive; x = no result shown; ! = not active in a repeat; [ ] = dose if it differs, or a comment. Calls follow the shape of the dose curve; as a rule, active = well fitted curve in the direction sought with a large enough effect; inconclusive = small, poorly fitted or top-dose-only effect, or another doubt; inactive = no such curve, though single readings can be large; an effect the other way counts as inactive or inconclusive.

SMILES | TDP1 cell CPT | ATXN viability | DT40 TDP1 no CPT | HepG2 viability | TGFb SMAD3 inh | ATXN2 expr inh
CC(C)C1CC(CCN)(c2ccccc2)CCO1 (stereo not given) | u | n | n | n | n | n
Cc1c(N=N/C(C(=O)Nc2ccccc2)=C(/O)c2ccccc2)c(=O)n(-c2ccccc2)n1C | u | n | 20.6µM | n | n | n
COc1ccccc1-c1cc(C(F)(F)F)nc(S(=O)(=O)CCCC(=O)NC(C)C)n1 | 2.3µM | 32µM | 3.3µM | n | u | u
COc1ccccc1NS(=O)(=O)c1cccc(-n2c(O)c(C=Nc3ccccc3C(=O)O)c3ccccc3c2=O)c1 | u | 20µM | 13µM | n | u | n
Nc1nn(-c2ccccc2)c(N)c1N=Nc1cccc(F)c1 | 1.64µM | u | 2.59µM | n | u | n
COc1ccc(NC(=O)c2ccco2)cc1NC(=O)c1cccc(C)c1OC | 21µM | u | 12µM | n | n | n
COc1ccc(CN2CCC(C)(Oc3ccc4c(c3)OCO4)C2)c2ccccc12 (stereo not given) | u | n | u | n | n | n
COc1cc(NC(=O)Nc2ccccc2OC)c(OC)cc1NC(=O)CN1CCCCC1 | u | n | u | n | n | n
CSc1oc(-c2ccc(F)cc2)nc1S(=O)(=O)c1ccccc1 | n | n | n | n | n | n
Cc1c(Cl)cccc1NC(=O)CC(c1ccc(F)cc1)N1Cc2ccccc2C1=O (stereo not given) | 23µM | x | 21µM | n | 18µM | x
O[C@@](CCN1CCCCC1)(c1ccccc1)C1CCCCC1 | x | n | x | x | x | x
CS(=O)(=O)c1ccc(-c2cccc3c2OC(CNC(=O)c2ccnc(Cl)c2)C3)cc1 (stereo not given) | u | n | u | x | x | x
CCc1ccc(C2CC(=O)N(c3cccc(C(F)(F)F)c3)C3=C2C(=O)OC3)cc1 (stereo not given) | n | n | n | n | n | n
COc1ccc(-n2cc(CNC3CCN(C)CC3)c(-c3cccc(F)c3)n2)cc1 | 14.6µM | n | 14.6µM | 11.2µM | u | u
O=C(c1cccc(F)c1)N1CCC(c2c[nH]c3ccccc23)(c2c[nH]c3ccccc23)CC1 | u | u | u | n | u | n
CCNS(=O)(=O)c1ccc(C(=O)OCC(=O)N2CCCc3ccccc32)cc1 | n | n | n | n | n | n
COc1c(NC=O)c2c(c([N+](=O)[O-])c1OC)C(=O)OC2 | n | n | n | n | n | n
COc1ccc(CCN2C(=O)C3C4C=CC(C3C2=O)C2C(=O)N(CCc3ccc(OC)c(OC)c3)C(=O)C42)cc1OC (stereo not given) | 10µM | n | u | n | u | n
O=C(Nc1ccc2nc(C3CC3)n(Cc3ccc(F)cc3)c(=O)c2c1)c1ccco1 | 20µM | n | u | n | u | n
COc1ccccc1/C=C/c1onc(C)c1S(=O)(=O)N1CCC(C(=O)NC(C)C)CC1 | n | n | n | n | n | n
COc1cccc(Cn2c(=O)c(CCc3ccccc3)nc3cnc(OC)nc32)c1 | u | x | 23.1µM | x | x | x
COc1ccc(N(C(=O)c2snc(C(N)=O)c2N)C(C(=O)NC2CCCC2)c2ccco2)cc1 (stereo not given) | n | u | u | n | n | n
Nc1c(C(=O)Nc2ccccc2F)sc2nc3c(cc12)CCCCCC3 | 2.59µM | u | 3.66µM | n | n | n
COCCNC(=O)Cc1c(C)c2c(cc(C)c3c(C(C)(C)C)coc32)oc1=O | 9.2µM | n | 15µM | n | n | n
OC1(c2ccc3c(c2)CN(Cc2nccs2)CCO3)CCN(c2ccccc2F)CC1 | u | n | u | x | x | x
SMILES | TDP1 cell CPT | ATXN viability | DT40 TDP1 no CPT | HepG2 viability | TGFb SMAD3 inh | ATXN2 expr inh
CCCSc1cc(NCCOC(=O)CCC)c([N+](=O)[O-])c2nonc12 | 2.59µM | u | 4.61µM | n | u | n
Cc1cc(C)cc(NC(=O)CSc2nncn2-c2ccccn2)c1 | n | n | n | n | n | n
CCO/C(C)=C1/SC(=S)NC1=O | n | n | n | n | n | n
Cn1nc(CC(=O)NC2CCCCCC2)c2ccccc2c1=O | 18µM | n | 18µM | n | u | n
CCOc1ccccc1CNS(=O)(=O)c1ccc2c(c1)C(C)(C)C(=O)N2C | u | n | 23.1µM! | n | n | n
Cc1cccc(NC(=O)CCC2CCN(Cc3nccs3)CC2)c1 | n | n | n | n | n | x
Fc1ccc(NC(=S)Nc2ccccc2OC(F)F)cc1Cl | u | u | u | n | u | n
CCN(CC)C(=O)c1cccc(-c2csc(C(O)c3cccc(Cl)c3)n2)c1 (stereo not given) | u | u | 16µM | n | u | n
N#Cc1cccc(S(=O)(=O)NCC(=O)NCc2ccc3c(c2)OCO3)c1 | n | n | n | n | n | n
Cc1ccc(-c2cc3nccc(-c4cc([N+](=O)[O-])ccc4O)n3n2)cc1 | 23µM | u | 23µM | n | u | u
CCc1ccc(NC(=O)Cn2nnc(-c3ccccc3N)n2)cc1 | u | n | n | n | n | n
O=C(CN1C(=O)C2(SCC(=O)N2c2cccc(Cl)c2)c2ccccc21)NCCc1ccccc1 (stereo not given) | u | n | u | n | 11.2µM | u
COc1ccc(-c2csc(C(C)(NC(C)=O)c3ccccc3)n2)cc1 (stereo not given) | u | n | 16µM | n | n | n
COc1cc2c(cc1OC)C(COc1ccc(F)cc1)N(C(=O)Cc1ccc(F)cc1)CC2 (stereo not given) | 25.9µM | n | 16.4µM | n | u | n
N#CC1=C(N)C(C#N)(C#N)C(c2ccncc2)C2CN(C(=O)OCc3ccccc3)CC=C12 (stereo not given) | 21µM | n | 16µM | n | u | n
O=C(NC1CCSc2ccccc21)c1ccc(F)c(S(=O)(=O)N2CCOCC2)c1 (stereo not given) | n | n | n | n | n | n
COC(=O)c1cc(Cl)cc2c(C)c(C3(O)CCCCC3)[nH]c12 | u | n | 21µM | n | n | n
O=C(c1ccc(S(=O)(=O)N2CCCC2)cc1)N1CCN(Cc2ccc3c(c2)OCO3)CC1 | u | n | 16.4µM | n | n | n
COc1ccc2nc(SC(C(=O)c3ccccc3)c3ccccc3)nc(C)c2c1 (stereo not given) | 23.1µM | n | u | n | n | n
Cc1nc(SCC(=O)NC(C)(C)C)c2c(-c3cccs3)csc2n1 | n | n | u | n | u | n
CCOC(=O)[C@]12CCC=C1N(Cc1cccc3ccccc13)C(=O)[C@H](CC(=O)N1CCCCC1)C2 | u | u | 26µM | x | x | n
